The list is not random: actives were taken first. Their share in the collection is about 6%.
D1 potentiator = human D1 dopamine receptor positive modulation; actives 0.036% (n = 360,000); HEK293 TREx D1 cells, calcium flux, dopamine EC20 potentiation; potentiation, % at 10 µM; in the data active = potentiation above about 30%
D3 ag = agonists of human D3 dopamine receptor; P35462; D3R DiscoveRx beta-arrestin cells, luminescence, 90 min; max activation, %; actives 0.58% (n = 410,000); in the data active = max activation above about 30%
Target sequence (P35462 whole entry, looked up): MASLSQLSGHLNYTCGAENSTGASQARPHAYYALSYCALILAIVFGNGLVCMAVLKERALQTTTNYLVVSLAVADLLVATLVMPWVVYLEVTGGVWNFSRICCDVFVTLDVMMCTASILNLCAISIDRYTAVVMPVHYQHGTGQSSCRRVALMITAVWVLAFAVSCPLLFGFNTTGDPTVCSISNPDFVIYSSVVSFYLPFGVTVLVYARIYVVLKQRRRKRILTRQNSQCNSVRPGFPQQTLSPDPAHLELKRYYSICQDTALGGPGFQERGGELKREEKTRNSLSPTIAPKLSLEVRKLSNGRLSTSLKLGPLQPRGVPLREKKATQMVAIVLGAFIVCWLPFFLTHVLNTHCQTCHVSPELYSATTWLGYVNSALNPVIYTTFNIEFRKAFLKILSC
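Cells at 1500/well, incubated overnight, then treated with pinned compounds (dopamine as control) for 90 min at 37 degrees C. DiscoveRx reagent added for 30 - 60 minutes at room temperature; luminescence read.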
DRD3 antagonist = antagonists of human D3 dopamine receptor. P35462. AID 652054. D3R cells, DiscoveRx beta-arrestin luminescence, antagonist mode; stronger effect = lower value. max response, negative = inhibition, %. actives 2.5% (n = 360,000); in the data active = max response below about -50%; inconclusive = no clear call, values can overlap the other calls
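Cells expressing the human receptor were seeded at 1500 cells/well, incubated overnight at 37 degrees C in 5% CO2, then exposed to library compounds with dopamine controls for 90 minutes at 37 degrees C before luminescent detection.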
D1 agonist = agonists of human D1 dopamine receptor; activation, % at 2 µM; actives 1% (n = 360,000); P21728; HEK293 T-REx D1 cells, calcium flux, agonist mode; in the data active = activation above about 30%
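Tetracycline-induced HEK293 TREx D1 cells, force-coupled to calcium signalling, were dye-loaded with a no-wash calcium kit. Compound was pin-added after a 10 s baseline. Fluorescence was read kinetically at 1 cycle/s for 180 s, with calcium rises flagged as agonism.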
D1 antag = antagonists of human D1 dopamine receptor; P21728; HEK293 TREx D1 cells, calcium flux, dopamine EC80; stronger effect = lower value; activity change, negative = inhibition, % at 10 µM; actives 3.2% (n = 360,000); AID 504652; in the data active = activity change below about -30%
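Tetracycline-induced HEK293 T-REx cells with force-coupled D1 receptor were loaded with a no-wash calcium dye. Compound was added after a 10 s baseline and read kinetically for 180 s; EC80 dopamine was then added and calcium flux followed another 180 s.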
A number is an active result; n = inactive; u = inconclusive; x = no result shown.

SMILES	D1 potentiator	D3 ag	DRD3 antagonist	D1 agonist	D1 antag
Fc1ccccc1N1CCN(Cc2c(F)cccc2F)CC1	n	n	u	n	n
O=C1NC(=O)N(Cc2ccc(F)cc2)C(=O)/C1=C\C=C\c1ccco1	n	n	n	n	n
CCN(CC)C(=O)c1ccc(NC(=O)c2cccc(S(=O)(=O)N3CCN(Cc4ccccc4)CC3)c2)cc1	n	n	n	n	-32
Fc1ccc(C(OCCN2CCN(CCCc3ccccc3)CC2)c2ccc(F)cc2)cc1	x	n	x	x	x
Cc1cccc(N2C(=O)/C(=C/c3ccc(N4CCN(C)CC4)o3)C(=O)NC2=S)c1C	n	n	n	68	n
CCN(CC)c1ccc(/C=C2\C(=O)NC(=O)N(Cc3ccco3)C2=O)cc1	n	n	n	n	-45.7
Clc1ccc(OCC#CCN2CCCC2)cc1	n	n	-55	n	n
C#C[C@]1(O)C=C[C@H]2[C@@H]3CCC4=CC(=O)CC[C@@H]4[C@H]3CC[C@@]21CC	x	n	x	x	x
COc1ccccc1N1CCN(Cc2ccc(F)cc2)CC1	n	n	-81.8	n	n
CN1CCN(C(=O)COc2ccc3ccccc3c2)CC1	n	n	n	n	n
O=C(CCl)c1ccc(Cl)cc1Cl	x	n	x	x	x
O=C(c1ccc2c(c1)OCO2)C1CCCN(Cc2ccc(F)c(F)c2)C1 (configuration not stated)	n	n	-52.2	n	-34.4
CC[C@H](C)[C@H]1O[C@]2(C=C[C@@H]1C)C[C@@H]1C[C@@H](C/C=C(\C)[C@@H](O[C@H]3C[C@H](OC)[C@@H](O[C@H]4C[C@H](OC)[C@@H](O)[C@H](C)O4)[C@H](C)O3)[C@@H](C)/C=C/C=C3\CO[C@@H]4[C@H](O)C(C)=C[C@@H](C(=O)O1)[C@]34O)O2	x	n	x	x	x
N#CC(C#N)=Cc1ccc(N2CCCC2)cc1	n	n	n	37.5	n
CCN1CCN(Cc2ccc(C)cc2C)CC1	n	n	-71.7	n	n
Clc1ccc(Cl)cc1	x	n	x	x	x
CN1C2CCC1/C(=C/c1ccccn1)C(=O)/C2=C\c1ccccn1	n	n	-70	n	n
COCc1ccc(CN2CCCC(C(=O)c3sccc3C)C2)o1 (configuration not stated)	n	n	u	n	n
O=[N+]([O-])c1cc(F)c(N2CCCC2)cc1Br	n	n	n	n	n
Cc1ccccc1-n1c(O)c(/C=C2/C(c3ccccc3)=Nc3ccccc32)c(=O)[nH]c1=O	n	n	n	n	-50
CCOP(=S)(OCC)O/N=C(\C#N)c1ccccc1	x	n	x	x	x
COC(=O)C1=C(c2ccccc2OCc2ccccc2)C[C@@H]2CC[C@H]1N2C(=O)NCc1ccccc1	n	n	n	n	x
COc1ccccc1N1CCN(Cc2ccc(SC)cc2)CC1	n	n	-107	n	n
O=[N+]([O-])c1ccc(N2CCCCCC2)c2nonc12	n	n	n	526	n
C(CCc1nn[nH]n1)CCc1nn[nH]n1	n	n	n	n	-37.2
SMILES	D1 potentiator	D3 ag	DRD3 antagonist	D1 agonist	D1 antag
CCC1(CC)C(=O)NC(=O)N(C)C1=O	x	n	x	x	x
CCC1(CC)C(=O)NC(=Nc2cccc(C(F)(F)F)c2)NC1=O	n	n	n	30.6	n
Cc1cccc(OCC(=O)N2CCN(Cc3ccc4c(c3)OCO4)CC2)c1	n	n	u	n	n
COC(=O)c1ccc(NC(=O)c2cccn(Cc3ccccc3C)c2=O)cc1	n	n	x	n	n
CNC(C)Cc1ccccc1OC (configuration not stated)	x	n	x	x	x
CN(C)c1ccc(C=C(C#N)C#N)cc1	n	n	n	n	n
CC(C)N1CC=C(c2c[nH]c3ccccc23)CC1	n	n	-57.6	n	n

Screening data: PubChem BioAssay, National Center for Advancing Translational Sciences (NCATS)
